For one test, the target named is THRB (gene 7068) (UniProt P10828). Kind of test: TOX21_TRB_COA_Antagonist_Followup_ratio: Tox21 Thyroid Hormone Receptor beta Antagonism through Coactivator Recruitment Follow-Up Assay, Ratio (AID 2283967). A digest of the protocol:
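Cell-free TR-FRET coactivator recruitment with GST-tagged TRβ LBD (5.0 nM) and fluorescein-labeled SRC-2 peptide (200 nM) detected by terbium anti-GST antibody (2 nM). The 520:495 nm emission ratio was normalized to DMSO (0%) and T3 (100%).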

For test [1], the target named is Retinoic acid receptor RXR-alpha (Homo sapiens) (UniProt P19793). Kind of test: TOX21_TR_RXR_BLA_Antagonist_Followup_ratio: Tox21 Thyroid Hormone Receptor beta Retinoid X Receptor alpha (RXRa) Antagonism Beta-lactamase (BLA) Follow-Up Assay, Ratio (AID 2283972). A digest of the protocol: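 Beta-lactamase reporter readout as cleaved/uncleaved substrate ratio (460:530 nm) after 2 h substrate loading at room temperature. GAL4-RXRa bla HEK293T cells were exposed 16 h at 37C to 11-point compound series; loss of signal scored against DMSO baseline.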
Retinoic acid receptor RXR-alpha (Homo sapiens), sequence (P19793 whole entry, looked up, the tested form may be a part): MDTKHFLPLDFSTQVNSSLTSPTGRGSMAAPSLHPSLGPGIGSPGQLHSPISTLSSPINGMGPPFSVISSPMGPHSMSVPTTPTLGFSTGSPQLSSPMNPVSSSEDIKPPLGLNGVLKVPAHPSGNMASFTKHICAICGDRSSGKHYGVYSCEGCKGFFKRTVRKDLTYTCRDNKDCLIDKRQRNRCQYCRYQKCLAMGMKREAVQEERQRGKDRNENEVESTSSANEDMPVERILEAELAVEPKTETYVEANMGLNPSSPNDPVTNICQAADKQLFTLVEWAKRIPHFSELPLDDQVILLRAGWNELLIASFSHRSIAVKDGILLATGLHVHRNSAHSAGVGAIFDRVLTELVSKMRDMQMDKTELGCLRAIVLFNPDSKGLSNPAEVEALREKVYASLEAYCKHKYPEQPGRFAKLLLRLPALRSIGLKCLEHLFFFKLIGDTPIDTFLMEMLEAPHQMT

Test [2] deals with Nucleoli Translocation, AR (gene 367) (UniProt P10275). Kind of test: UPITT_HCI_U2OS_AR_TIF2_Nucleoli_Agonist: University of Pittsburgh U2OS Androgen Receptor-Transcriptional Intermediary Factor 2 (AR-TIF2) Agonism High Content Imaging Assay for Nucleoli Translocation (AID 2283998). Put shortly:
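RFP-AR / GFP-TIF2 cells; cpds diluted in serum-free medium; single-point screen 20 uM final (0.2% DMSO), actives confirmed in triplicate; conc-response 0.195–50 uM final (0.5% DMSO). Readout: nucleolar red fluorescence, positive direction vs DMSO.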

Test [3] has as its target Ratio of Nucleoli Translocation and Cytoplasm, AR (gene 367) (UniProt P10275). Kind of test: UPITT_HCI_U2OS_AR_TIF2_Nucleoli_Cytoplasm_Ratio_Antagonist: University of Pittsburgh U2OS Androgen Receptor-Transcriptional Intermediary Factor 2 (AR-TIF2) Antagonism High Content Imaging Assay for Ratio of Nucleoli Translocation and Cytoplasm (AID 2283999).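 Note: antagonists lower the DHT-driven ratio of nucleolar to cytoplasmic red signal.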 A digest of the protocol: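 U2OS cells co-expressing RFP-tagged human AR and GFP-tagged TIF2, antagonist mode with DHT as baseline. Nucleolar-to-cytoplasmic red fluorescence ratio imaged by high-content microscopy; final compound 20 uM (0.2% DMSO) primary, 0.195–50 uM (0.5% DMSO) concentration-response.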

Test [4] shares this target. Kind of test: UPITT_HCI_U2OS_AR_TIF2_Nucleoli_Cytoplasm_Ratio_Agonist: University of Pittsburgh U2OS Androgen Receptor-Transcriptional Intermediary Factor 2 (AR-TIF2) Agonism High Content Imaging Assay for Ratio of Nucleoli Translocation and Cytoplasm (AID 2284000).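 Note: hits raise the red nucleolar to cytoplasm ratio above vehicle.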 Put shortly: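 U2OS cells expressing RFP-tagged human AR and GFP-tagged TIF2 were imaged by high-content fluorescence microscopy. The endpoint is the ratio of nucleolar to cytoplasmic red fluorescence, fitted for gain of signal relative to DMSO. Concentration-response spanned 0.195 to 50 uM final (0.5% DMSO).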

The next test relates to DIO1 (gene 1733). Kind of test: CCTE_GLTED_hDIO1: CCTE's human Deiodinase 1 (DIO1) Inhibition Assay, Great Lakes Toxicology and Ecology Division (GLTED) Lab (AID 2283987).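 Note: isolated human DIO1 enzyme in a cell-free setup rather than cells; enzyme activity read as free iodide liberated from substrate via Sandell-Kolthoff colorimetry.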 A digest of the protocol:
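Steps: human DIO1 enzyme plus test chemical, 3 h incubation; free iodide then quantified in a second Sandell-Kolthoff step by absorbance. DMSO served as negative control and baseline.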

The nature of test [5]: CCTE_Simmons_MITO_basal_resp_rate: CCTE's HepG2 Seahorse XF Respirometric Screening Assay at Basal Respiratory State, Simmons Lab (AID 2284001; active = hit-call score of the fitted dose curve at least 0.9, where 1 is the maximum; inactive = score below 0.9). To be noted: actives raise or lower the signal. Put shortly: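 HepG2 cells were given test chemicals at 7 concentrations, 125 nM to 100 uM final, and oxygen consumption rate was read every 6 min (3 min mix, 3 min measure) over 72 min. Basal-phase OCR was fitted bidirectionally against DMSO.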

Test [6] concerns the target Retinoic acid receptor RXR-alpha (Homo sapiens) (UniProt P19793). Kind of test: TOX21_TR_RXR_BLA_Agonist_Followup_ratio: Tox21 Thyroid Hormone Receptor beta Retinoid X Receptor alpha (RXRa) Agonism Beta-lactamase (BLA) Follow-Up Assay, Ratio (AID 2283968). Put shortly: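 RXRa-UAS-bla HEK293T cells, 5 h attachment at 37C/5% CO2, then 11 concentrations in triplicate for 16 h; 9-cis retinoic acid positive control. FRET-B/GCCF4-AM substrate 2 h at room temperature; 460:530 nm ratio, fitted for gain versus DMSO.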

The nature of test [7]: TOX21_TR_RXR_BLA_Agonist_Followup_viability: Viability Assessment in the Tox21 Thyroid Hormone Receptor beta Retinoid X Receptor alpha (RXRa) Agonism Beta-lactamase (BLA) Follow-Up Assay (AID 2283970). A digest of the protocol: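 RXRa-UAS-bla HEK293T cells, 2,500/well in phenol red-free DMEM with 2% charcoal-stripped FBS, dosed for 16 h at 37C. Viability measured by CellTiter-Glo ATP luminescence; fitted bidirectionally against DMSO baseline, loss of signal indicating cytotoxicity.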

Test [8] in a line: CCTE_Harrill_HTTr_Viability_DMEM_6hr: (Pilot) CCTE's 6-hour Cell Viability Assessment for the High-Throughput Transcriptomics (HTTr) Platform, in MCF-7 cells cultured in DMEM + 10% fetal bovine serum, Harrill Lab (AID 2283973; active = hit-call score of the fitted dose curve at least 0.9, where 1 is the maximum; inactive = score below 0.9). Put shortly:
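MCF-7 cells in DMEM + 10% FBS, eight-point dilution series, 6 h exposure. Membrane integrity by propidium iodide exclusion with high-content imaging; bidirectional fit versus DMSO.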

Test [9] is described as follows: CCTE_Harrill_HTTr_Viability_DMEM_12hr: (Pilot) CCTE's 12-hour Cell Viability Assessment for the High-Throughput Transcriptomics (HTTr) Platform, in MCF-7 cells cultured in DMEM + 10% fetal bovine serum, Harrill Lab (AID 2283974; active = hit-call score of the fitted dose curve at least 0.9, where 1 is the maximum; inactive = score below 0.9). Put shortly: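 MCF-7 cells in DMEM + 10% FBS exposed 12 h to an eight-point dilution series; membrane integrity scored by propidium iodide exclusion with high-content imaging, bidirectional fitting versus DMSO.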

Test [10] is described as follows: CCTE_Harrill_HTTr_Viability_DMEM_24hr: (Pilot) CCTE's 24-hour Cell Viability Assessment for the High-Throughput Transcriptomics (HTTr) Platform, in MCF-7 cells cultured in DMEM + 10% fetal bovine serum, Harrill Lab (AID 2283975; active = hit-call score of the fitted dose curve at least 0.9, where 1 is the maximum; inactive = score below 0.9). Put shortly: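 MCF-7 cells in DMEM with 10% FBS exposed for 24 hours to an eight-point dilution series. Membrane integrity by propidium iodide exclusion with high content imaging; bidirectional fit against DMSO.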

Test [11] in a line: CCTE_Harrill_HTTr_Viability_PRF_DMEM_6hr: (Pilot) CCTE's 6-hour Cell Viability Assessment for the High-Throughput Transcriptomics (HTTr) Platform, in MCF-7 cells cultured phenol red-free DMEM + 10% charcoal-stripped fetal bovine serum, Harrill Lab (AID 2283976; active = hit-call score of the fitted dose curve at least 0.9, where 1 is the maximum; inactive = score below 0.9). Put shortly: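 MCF-7 cells in phenol red-free DMEM with 10% charcoal-stripped FBS exposed 6 hours to an eight-point dilution series. Propidium iodide exclusion imaged; curves fitted bidirectionally against DMSO.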

A short description of test [12]: CCTE_Harrill_HTTr_Viability_PRF_DMEM_12hr: (Pilot) CCTE's 12-hour Cell Viability Assessment for the High-Throughput Transcriptomics (HTTr) Platform, in MCF-7 cells cultured in phenol red-free DMEM + 10% charcoal-stripped fetal bovine serum, Harrill Lab (AID 2283977; active = hit-call score of the fitted dose curve at least 0.9, where 1 is the maximum; inactive = score below 0.9). A digest of the protocol:
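MCF-7 cells in phenol red-free DMEM with 10% charcoal-stripped FBS exposed 12 hours to an eight-point dilution series. Viability assessed by high-content imaging of propidium iodide exclusion; bidirectional fit versus DMSO.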

A short description of test [13]: CCTE_Harrill_HTTr_Viability_PRF_DMEM_24hr: (Pilot) CCTE's 24-hour Cell Viability Assessment for the High-Throughput Transcriptomics (HTTr) Platform, in MCF-7 cells cultured in phenol red-free DMEM + 10% charcoal-stripped fetal bovine serum, Harrill Lab (AID 2283980; active = hit-call score of the fitted dose curve at least 0.9, where 1 is the maximum; inactive = score below 0.9). A digest of the protocol: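 MCF-7 cells in phenol red-free DMEM with 10% charcoal-stripped FBS, eight-point dilution series, 24 h exposure. Membrane integrity by propidium iodide exclusion with high content imaging; bidirectional fit vs DMSO.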

A short description of test [14]: CCTE_Harrill_HTTr_Apoptosis_DMEM_6hr: (Pilot) CCTE's 6-hour Apoptosis Assessment for the High-Throughput Transcriptomics (HTTr) Platform, in MCF-7 cells cultured in DMEM + 10% fetal bovine serum, Harrill Lab (AID 2283981; active = hit-call score of the fitted dose curve at least 0.9, where 1 is the maximum; inactive = score below 0.9). Put shortly:
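Caspase-3/7 activation read by high content imaging with CellEvent Caspase 3/7 Green in MCF-7 cells (DMEM + 10% FBS), 6 h after dosing; eight-point dilution series. Bidirectional fitting relative to DMSO baseline.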

Test [15] can be described thus: CCTE_Harrill_HTTr_Apoptosis_DMEM_12hr: (Pilot) CCTE's 12-hour Apoptosis Assessment for the High-Throughput Transcriptomics (HTTr) Platform, in MCF-7 cells cultured in DMEM + 10% fetal bovine serum, Harrill Lab (AID 2283982; active = hit-call score of the fitted dose curve at least 0.9, where 1 is the maximum; inactive = score below 0.9). Put shortly: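 MCF-7 cells in DMEM + 10% FBS, exposed 12 h to an eight-point dilution series; caspase-3/7 activation imaged with CellEvent Green. Bidirectional fit versus DMSO.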

Test [16] can be described thus: CCTE_Harrill_HTTr_Apoptosis_DMEM_24hr: (Pilot) CCTE's 24-hour Apoptosis Assessment for the High-Throughput Transcriptomics (HTTr) Platform, in MCF-7 cells cultured in DMEM + 10% fetal bovine serum, Harrill Lab (AID 2283983; active = hit-call score of the fitted dose curve at least 0.9, where 1 is the maximum; inactive = score below 0.9). Put shortly: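 MCF-7 cells in DMEM + 10% FBS, eight-point dilution series, 24 h exposure. Caspase-3/7 activation imaged by high-content imaging with CellEvent Caspase 3/7 Green. Bidirectional curve fitting against DMSO baseline.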

The nature of test [17]: CCTE_Harrill_HTTr_Apoptosis_PRF_DMEM_6hr: (Pilot) CCTE's 6-hour Apoptosis Assessment for the High-Throughput Transcriptomics (HTTr) Platform, in MCF-7 cells cultured phenol red-free DMEM + 10% charcoal-stripped fetal bovine serum, Harrill Lab (AID 2283984; active = hit-call score of the fitted dose curve at least 0.9, where 1 is the maximum; inactive = score below 0.9). A digest of the protocol: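 MCF-7 cells in phenol red-free DMEM + 10% charcoal-stripped FBS, eight-point dilution series, 6 h exposure. Caspase-3/7 activation imaged by high-content imaging with CellEvent Caspase 3/7 Green; bidirectional fit versus DMSO baseline.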

Test [18] is described as follows: CCTE_Harrill_HTTr_Apoptosis_PRF_DMEM_24hr: (Pilot) CCTE's 24-hour Apoptosis Assessment for the High-Throughput Transcriptomics (HTTr) Platform, in MCF-7 cells cultured in phenol red-free DMEM + 10% charcoal-stripped fetal bovine serum, Harrill Lab (AID 2283986; active = hit-call score of the fitted dose curve at least 0.9, where 1 is the maximum; inactive = score below 0.9). A digest of the protocol:
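MCF-7 cells in phenol red-free DMEM with 10% charcoal-stripped FBS, exposed 24 h across an eight-point dilution series. Caspase-3/7 activation imaged with CellEvent Green by high content imaging; bidirectional fitting against DMSO.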

Values joined by “and” are separate entries in the source; they are usually repeats but may differ in a detail not shown here. Equal values may be shown once. Records with an inconclusive call do not appear. Active and inactive are the calls of the source. Rule for the calls, unless noted: active = hit-call score of the fitted dose curve at least 0.9, where 1 is the maximum; inconclusive = response in the unintended direction; inactive = score below 0.9.

As a reminder, the AC50 is the midpoint of the concentration-response curve, whichever way the signal moves.

Nucleoli Translocation, AR (gene 367), sequence (P10275 whole entry, looked up): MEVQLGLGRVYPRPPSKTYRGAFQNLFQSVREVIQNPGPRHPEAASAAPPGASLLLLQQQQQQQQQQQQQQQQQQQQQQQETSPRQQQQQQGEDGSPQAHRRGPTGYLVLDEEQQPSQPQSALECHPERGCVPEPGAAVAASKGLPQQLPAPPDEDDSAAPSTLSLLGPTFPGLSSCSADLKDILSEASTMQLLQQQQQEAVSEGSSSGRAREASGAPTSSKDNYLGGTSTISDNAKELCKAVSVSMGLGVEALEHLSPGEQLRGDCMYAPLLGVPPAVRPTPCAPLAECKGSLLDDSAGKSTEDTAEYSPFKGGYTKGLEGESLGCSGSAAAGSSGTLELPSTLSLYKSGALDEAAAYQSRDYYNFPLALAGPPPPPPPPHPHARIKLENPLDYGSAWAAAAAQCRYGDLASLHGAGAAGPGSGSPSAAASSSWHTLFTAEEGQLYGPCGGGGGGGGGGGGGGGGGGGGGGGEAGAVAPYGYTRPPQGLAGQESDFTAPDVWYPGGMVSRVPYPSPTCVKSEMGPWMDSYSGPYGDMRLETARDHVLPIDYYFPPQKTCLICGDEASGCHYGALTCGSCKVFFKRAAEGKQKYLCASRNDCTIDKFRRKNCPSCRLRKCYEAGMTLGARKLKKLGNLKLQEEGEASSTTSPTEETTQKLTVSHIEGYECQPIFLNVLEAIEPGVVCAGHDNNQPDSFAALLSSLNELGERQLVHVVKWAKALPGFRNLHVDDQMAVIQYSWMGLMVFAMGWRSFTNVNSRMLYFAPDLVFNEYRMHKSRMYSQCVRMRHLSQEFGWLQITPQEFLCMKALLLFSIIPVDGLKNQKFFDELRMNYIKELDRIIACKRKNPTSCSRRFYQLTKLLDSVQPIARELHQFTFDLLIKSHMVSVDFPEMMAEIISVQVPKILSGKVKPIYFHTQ
Ratio of Nucleoli Translocation and Cytoplasm, AR (gene 367), sequence (P10275 whole entry, looked up): as above
THRB (gene 7068), sequence (P10828 whole entry, looked up, the tested form may be a part): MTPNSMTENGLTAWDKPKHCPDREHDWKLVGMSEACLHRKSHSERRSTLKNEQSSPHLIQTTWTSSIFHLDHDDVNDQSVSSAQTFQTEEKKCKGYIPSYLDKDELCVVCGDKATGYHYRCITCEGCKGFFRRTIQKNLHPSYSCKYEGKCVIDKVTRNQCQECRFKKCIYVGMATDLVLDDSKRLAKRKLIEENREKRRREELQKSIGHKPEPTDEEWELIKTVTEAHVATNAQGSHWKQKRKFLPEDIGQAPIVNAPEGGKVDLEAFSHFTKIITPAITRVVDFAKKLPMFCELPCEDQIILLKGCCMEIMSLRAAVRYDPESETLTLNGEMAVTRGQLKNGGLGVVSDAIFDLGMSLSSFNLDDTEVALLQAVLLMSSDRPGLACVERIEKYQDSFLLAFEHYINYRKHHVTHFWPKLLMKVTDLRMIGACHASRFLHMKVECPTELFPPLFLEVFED

As for `C#C[C@]1(O)CC[C@H]2[C@@H]3CCC4=CC(=O)CC[C@@H]4[C@H]3CC[C@@]21C`, the outcome (with THRB (gene 7068); in test [1]) was inactive.

For the molecule `O=C(/C=C/c1ccc(O)cc1)CC(=O)/C=C/c1ccc(O)cc1`, the molecule was called inactive in test [2], in test [3] and in test [4].

`COCC(C)OCC(C)O` (stereo not drawn): the call in [2], in [3] and in test [4] was inactive.

As for `OCCC(F)(F)C(F)(F)C(F)(F)C(F)(F)C(F)(F)C(F)(F)C(F)(F)C(F)(F)F`, the result in test [2], in test [3] and in test [4] was inactive.

For `c1ccc2c(c1)ccc1ccccc12`, the outcome in test [2], in test [3] and in [4] was inactive.

Consider `NC(=O)N1C(=O)C(C(=O)c2cc(Cl)cs2)c2cc(F)c(Cl)cc21` (stereo not drawn), for which the AC50 in the test on DIO1 (gene 1733) was 37.4 µM (active); in [5], 5.91 µM (active). Moreover, the molecule was called inactive in [2], in [3] and in [4].

Regarding `O=C(O)Cc1cc(I)c(Oc2cc(I)c(O)c(I)c2)c(I)c1`, in test [6], the AC50 was 31.5 µM (active). Besides, the molecule was called inactive in [7], in [8], in test [9], in [10], in [11] and in [12]. Also, the outcome in test [13], in test [14], in test [15], in test [16], in test [17] and in [18] was inactive. Also, the outcome in test [5] was inactive.

On to `CCc1nn(C2CCCCC2)c2cc(C3(C#N)CCC(C(=O)O)CC3)ccc12` (stereo not drawn), for which the concentration at half-maximal activity (AC50) in test [5] was 15.6 µM (active).

As to `CCCCCCCCCCCCN1CCCC1=O`, the values for the AC50 (in the test with DIO1 (gene 1733); in test [5]) were 159 µM (active) and 31.4 µM (active), respectively.

`N#C[C@@H]1CC(F)(F)CN1C(=O)CNC1CC2CCC(C1)N2c1ncccn1` (stereo partly drawn): the outcome in test [2], in test [3] and in test [4] was inactive.

For the molecule `NC(=O)N(O)[C@@H]1C=C[C@H](Oc2cccc(Oc3ccc(F)cc3)c2)C1`, in test [5], the AC50 was 22.1 µM (active).

For `O=[N+]([O-])c1ccc(O)cc1`, the AC50 in test [5] was 66.5 µM (active) and 66 µM (active).

For `OC1CCC(C2CCCCC2)CC1` (stereo not drawn), in test [5], the AC50 is 50 µM (active).

With `CCCOC(=O)c1ccc(O)cc1`, the AC50 in [5] was 35.8 µM (active).

With `Oc1cc2ccccc2c2ccccc12`, the molecule was called inactive in [2] and in test [4]. For the same molecule, the results for the half-maximal activity concentration (AC50) in test [3] and in test [5] were 3.08 µM (active) and 28.6 µM (active), respectively.

Regarding `ClC1=C(Cl)C(Cl)(Cl)C(Cl)=C1Cl`, the AC50 in the test with DIO1 (gene 1733) is 78.5 µM (active).

For the molecule `CCCCC[C@H](O)CC(=O)CCc1ccc(O)c(OC)c1`, the result in test [3] and in test [4] was inactive.

Take `Cc1cc(CCN2CCN(c3nsc4ccccc34)CC2)cc2c1NC(=O)CC2(C)C`: the result in test [3] and in test [4] was inactive. Besides, the AC50 in test [5] is 12.2 µM (active).

The values are drawn from PubChem BioAssay (EPA / NIEHS).
